Bioassay records deposited in PubChem by National Center for Advancing Translational Sciences (NCATS).
SW480 rereplic = DNA re-replication induction in SW480 cells; Potency, µM (highest dose often 46.1 µM), for inactives: at the top dose re-replication activation, actives largely listed as activators; hit rate 1.8% among 340,000; SW480 DNA re-replication, Hoechst DNA content imaging, 48 h; note: potency is the fitted concentration of half-maximal effect; % of control where 0% means no effect; nearly all actives have a fitted effect of over 55% in size
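Cells (250 per well) received 23 nL compound or DMSO by pin tool and were kept 48 hr at 37 C, 5% CO2. Nuclei were then stained with Hoechst for 40 min and scanned for DNA content.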
KCNH2 3.1 inh = KCNH2 3.1 (human) potassium channel inhibition; U2OS KCNH2 3.1, thallium flux FluxOr; active compounds read low; hit rate 0.95% among 340,000; activity change, % (tested at about 1.8 µM); AID 720553;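 active = maximum activity change below -70%; inconclusive = maximum activity change from -70% to -50%; inactive = maximum activity change above -50%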;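 note: thallium influx rate constant from kinetic fluorescence after stimulation buffer; % is set by controls: 0 for no effect and ±100 for the full control effect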
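Measured as rate of thallium-driven FluxOr signal in transduced U2OS cells carrying the 3.1 channel, read kinetically for 2 min upon stimulation; values are rate constants scaled to DMSO control wells.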
MCF10A rerep = induces DNA re-replication in MCF 10a normal breast cells; MCF 10A DNA re-replication, Hoechst nuclear intensity, 48 h; Potency, µM (titrated, usually from 46.1 µM), inactives show top-dose activity, positive = re-replication, hits mostly activators; hit rate 2.9% among 350,000; AID 624296; note: potency is the fitted concentration of half-maximal effect; % of control where 0% means no effect; nearly all actives have a fitted effect of over 50% in size
hERG WT inh = KCNH2 (human, wildtype) channel inhibition | Q12809 | U2OS, BacMam KCNH2, thallium flux FluxOr; active compounds read low | activity change, % at 1.84 µM | hit rate 0.37% among 340,000 | AID 720551;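 active = maximum activity change below -70%; inconclusive = maximum activity change between -70% and -50%; inactive = maximum activity change above -50%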; note: % is set by controls: 0 for no effect and ±100 for the full control effect
Target sequence (Q12809 whole entry, looked up): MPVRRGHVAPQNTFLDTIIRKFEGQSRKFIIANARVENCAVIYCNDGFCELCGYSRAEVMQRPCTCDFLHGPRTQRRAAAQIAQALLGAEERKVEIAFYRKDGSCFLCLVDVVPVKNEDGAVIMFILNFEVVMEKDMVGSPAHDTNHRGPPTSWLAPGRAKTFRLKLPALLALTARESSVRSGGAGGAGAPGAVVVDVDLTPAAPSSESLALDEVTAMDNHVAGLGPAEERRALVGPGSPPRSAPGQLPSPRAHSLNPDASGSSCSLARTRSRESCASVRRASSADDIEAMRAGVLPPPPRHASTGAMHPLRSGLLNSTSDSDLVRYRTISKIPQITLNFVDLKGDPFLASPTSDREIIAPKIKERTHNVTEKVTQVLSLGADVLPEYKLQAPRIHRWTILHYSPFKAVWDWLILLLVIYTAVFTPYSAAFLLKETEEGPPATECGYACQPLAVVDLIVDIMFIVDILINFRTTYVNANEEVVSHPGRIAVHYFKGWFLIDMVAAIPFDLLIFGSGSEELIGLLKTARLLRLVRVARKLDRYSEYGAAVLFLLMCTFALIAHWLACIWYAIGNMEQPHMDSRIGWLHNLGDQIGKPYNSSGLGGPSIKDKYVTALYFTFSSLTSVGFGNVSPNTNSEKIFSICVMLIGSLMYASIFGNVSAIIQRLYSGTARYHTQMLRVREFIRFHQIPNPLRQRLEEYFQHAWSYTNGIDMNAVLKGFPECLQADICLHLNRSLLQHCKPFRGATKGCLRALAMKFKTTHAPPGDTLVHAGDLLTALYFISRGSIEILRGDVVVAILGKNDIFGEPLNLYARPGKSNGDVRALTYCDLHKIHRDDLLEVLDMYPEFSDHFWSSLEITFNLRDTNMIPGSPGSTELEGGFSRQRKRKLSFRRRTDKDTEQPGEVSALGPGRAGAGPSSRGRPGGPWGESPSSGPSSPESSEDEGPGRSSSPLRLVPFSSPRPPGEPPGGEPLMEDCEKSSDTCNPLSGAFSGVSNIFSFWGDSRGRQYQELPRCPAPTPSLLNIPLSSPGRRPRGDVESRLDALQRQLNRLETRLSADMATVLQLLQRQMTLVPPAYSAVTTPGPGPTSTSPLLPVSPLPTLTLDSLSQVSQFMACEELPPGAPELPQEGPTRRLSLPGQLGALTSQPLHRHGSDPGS
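U2OS cells transduced with wild-type KCNH2 virus are loaded with FluxOr dye for 45 min, and thallium flux is measured in kinetic reads before and after stimulation buffer. Rate constants are normalized to DMSO controls.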
KB-V1 cytotox = KB-V1 MDR subline cytotoxicity; KB-V1 MDR cells viability, CellTiter-Glo, 72 h; Potency, µM (top dose mostly 46.1 µM), hits mostly cytotoxic; hit rate 3.4% among 400,000; note: potency is the fitted concentration of half-maximal effect; % is set by controls: 0 for no effect and ±100 for the full control effect; nearly all actives have a fitted effect of over 60% in size
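Drug-selected KB-V1 cells, grown in DMEM lacking phenol red with 10% FBS, receive compound titrations; after three days at 37 degrees C, surviving cell ATP is quantified by CellTiter-Glo luminescence and responses normalized and curve-fitted.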
KB-3-1 cytotox = KB-3-1 parental cell cytotoxicity | KB-3-1 viability, CellTiter-Glo ATP luminescence, 72 h | Potency, µM (top dose mostly 46.1 µM), actives largely listed as cytotoxic | hit rate 1.4% among 400,000 | AID 1347075; note: potency is the fitted concentration of half-maximal effect; % is set by controls: 0 for no effect and ±100 for the full control effect; nearly all actives have a fitted effect of over 60% in size
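Viability of parental KB-3-1 cells, measured by CellTiter-Glo luminescence, followed a 72 h incubation at 37 °C with pinned compounds in phenol-red-free DMEM containing 10% FBS.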
* = called active by the depositor; i = inactive; ? = inconclusive; nt = no result given; [ ] = another dose, or the depositor's remark. The list is not random: actives were taken first. Their share in the collection is about 7.6%. Unless noted, calls come from the whole dose curve; as a rule, active = well fitted curve in the direction sought with a large enough effect; inconclusive = small, poorly fitted or top-dose-only effect, or another doubt; inactive = no such curve, though single readings can be large; an effect the other way counts as inactive or inconclusive.

SMILES	SW480 rereplic	KCNH2 3.1 inh	MCF10A rerep	hERG WT inh	KB-V1 cytotox	KB-3-1 cytotox
CCCCN(CCCC)c1ccc(C=Nc2ccc(/C=C/c3ccnc4ccccc34)cc2)cc1C	nt	nt	nt	nt	23µM*	?
O=[N+]([O-])c1ccc(S(=O)(=O)Nc2nc3ccccc3nc2Nc2ccccc2)cc1	13%	-7	10%	-16	5.2µM*	i
O=C(COc1ccc2ccccc2c1Br)N1CCCCC1	3%	4	0%	-10	i	i
COc1ccc(-n2nnnc2C(c2ccccc2OC(F)(F)F)N2CCN(C/C=C/c3ccccc3)CC2)cc1 (stereo not given)	nt	nt	nt	nt	?	i
COc1cccc(OC)c1OCCCNC1CCCC1	6.5µM*	0	-3%	8	i	i
CC(=O)c1ccc(NC(=O)CSc2ccc3nc(-c4ccccc4)cn3n2)cc1	nt	nt	nt	nt	i	i
N#Cc1ccc(/C=C/C(=O)c2cccnc2)cc1	-28%	-3	7.3µM*	nt	?	i
Cc1cc(N2CCN(c3cccc(C(F)(F)F)c3)CC2)n2nc(-c3ccccc3C)nc2n1	nt	nt	nt	nt	i	i
Nc1ccc2nc(-c3ccccc3)sc2c1	?	13	26µM*	6	?	16µM*
CCC(C)n1c(SCC(=O)/C(C#N)=C(\C)N)nc2ccccc2c1=O (stereo not given)	-9%	-7	19%	-2	i	i
CC(CN(C)C)CN1c2ccccc2Sc2ccccc21 (stereo not given)	-20%	4	-9%	20	18µM*	i
c1cc2c(cc1Cc1cncc(Cc3ccc4c(c3)OCO4)c1)OCO2	nt	nt	nt	nt	i	i
CCCc1c(-c2ccccc2F)ncn1CCc1ccccc1OC	nt	nt	nt	nt	16µM*	?
COC(=O)[C@@]1(Cc2ccc(F)cc2)[C@H]2c3cc(C(=O)N4CCCC4)n(Cc4ccc(C(F)(F)F)nc4)c3C[C@H]2CN1C(=O)c1ccccc1	16µM*	-17	87%	10	i	?
CN(Cc1ccccc1)c1ncnc2[nH]ncc12	?	1	2%	-2	i	i
COc1ccc2nc(NNC(=O)C3COc4ccccc4O3)sc2c1 (stereo not given)	-1%	10	4%	5	i	i
COc1ccc(Nc2ncnc3sc(-c4ccccc4)cc23)cc1	7%	1	?	-6	21µM*	?
Cc1ccc(C)c(S(=O)(=O)NCC(=O)Nc2ccc3c(c2)OCO3)c1	-5%	1	0%	-16	nt	nt
CC(C)(C)c1ccc(S(=O)(=O)N(CCCN2CCOCC2)Cc2cccs2)cc1	?	-26	5.8µM*	9	i	i
Cc1nn(C)c(Cl)c1CN1CCCC(CO)(Cc2ccccc2)C1 (stereo not given)	?	-85*	0%	0	i	i
Nc1c(Cl)ncnc1N/N=C/c1cccnc1	-57%	-1	3.7µM*	3	i	i
Cc1cc(C)c(C(=O)COC(=O)c2cccc(S(=O)(=O)NCc3ccccc3)c2)cc1C	8%	-1	13%	2	18µM*	i
O=C(c1ccc(N2CCOCC2)c([N+](=O)[O-])c1)N1CCN(Cc2ccccc2)CC1	4%	10	16%	13	i	i
CC(C)(C)NC(=O)[C@H]1CN(Cc2cccnc2)CCN1C[C@@H](O)C[C@@H](Cc1ccccc1)C(=O)N[C@H]1c2ccccc2C[C@H]1O	3%	nt	?	nt	nt	nt
COC(=O)Cn1c(=NC(=O)c2ccc(S(=O)(=O)N3CCc4ccccc4C3)cc2)sc2cc(OC)ccc21	1%	2	?	2	?	i
SMILES	SW480 rereplic	KCNH2 3.1 inh	MCF10A rerep	hERG WT inh	KB-V1 cytotox	KB-3-1 cytotox
CO/N=C/c1ccc(Oc2ccc([N+](=O)[O-])cc2[N+](=O)[O-])c(OC)c1	?	-14	?	3	?	i
COc1cc(NC(=O)c2ccccc2)c(OC)cc1NC(=O)Cc1ccc(Br)cc1	?	-43	12µM*	8	i	i
CCCCCCn1c2c(c(=N)c3c1CCC3)CCC2	1%	0	15%	-17	i	2.1µM*
CCN(CC)c1nc(C=Cc2ccc(N(C)C)cc2)c2nccnc2n1	nt	-99*	nt	-107*	i	i
Cc1sc2ncnc(SCC(=O)N3CCC(c4noc5ccc(F)cc45)CC3)c2c1C	-12%	1	-2%	2	10µM*	i
Cc1nc2nc(C)c(CCC(=O)N3CCc4ccccc43)c(C)n2n1	-6%	-8	2%	-4	21µM*	i
COc1ccc(/C=N/NC(=O)c2ccc(CN3c4cccc5cccc(c45)S3(=O)=O)cc2)cc1	1%	-21	16%	14	i	i
CCOc1ccc(C(=O)NCC(=O)Nc2ccc3c(c2)OCO3)cc1OCC	-78%	-1	8%	2	i	i
CCOC(=O)c1cccc(NC(=O)C(CC(C)C)N2Cc3ccccc3C2=O)c1 (stereo not given)	nt	nt	nt	nt	?	i
Cc1cc(-n2c(C)cc(C(=O)COc3cccnc3[N+](=O)[O-])c2C)no1	8.2µM*	-5	7.3µM*	7	16µM*	?
O=C(NCCc1ccccc1)c1ccc2c(c1)N(Cc1ccc(Cl)cc1)C(=O)CS2	nt	nt	nt	nt	i	23µM*
Nc1nonc1-n1nnc(C(=O)N/N=C/c2ccc(O)cc2)c1CN1CCCCCC1	-11%	8	-14%	-5	i	i
CCCCOCCCNC(=O)C[C@@H]1C[C@@]2(C(=O)OCC)CCC=C2N(Cc2ccc(Cl)cc2Cl)C1=O	nt	nt	nt	nt	18µM*	?
CC(C)CCc1noc(CN(CC2CCC2)CC2CCCO2)n1 (stereo not given)	-3%	-72*	0%	-11	i	i
O=C(NCC(O)c1ccc([N+](=O)[O-])cc1)C1=COCCO1 (stereo not given)	1%	5	-2%	11	?	i
COc1cc2nc(CC(C)C)n(NC(=O)c3ccccc3)c(=O)c2cc1OC	-4%	3	1%	-6	7.3µM*	i
COc1ccc(-n2c(=O)c3c(C)c(C)sc3n(Cc3ccc(F)cc3)c2=O)c(OC)c1	-9%	3	6%	8	i	i
CCOc1ccc(Cl)cc1C1CC(=O)Nc2cc(OC)c(OC)c(OC)c21 (stereo not given)	nt	nt	nt	nt	i	i
